# Measurements: PubChem BioAssay
# Activity calls are given as the source filed them.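 How the source made its calls, unless noted: active means normalized viability below 100% at a tested concentration; inactive means the rest.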
# Columns and labels:
# [1] = drug combination growth inhibition, ovarian cancer – cell-based, oncology-focused library, rucaparib conditional, profiling panel (AID 1508598); settings: patient-derived ovarian cancer cells, CellTiter-Glo viability, 144 h, stronger effect = lower value
# [2] = viability loss with induced miR-34 in A549 – imaging, A549 dox-inducible miR-34, nuclei and caspase counts, primary screen (AID 1347080;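 active means compounds whose cell count with miR-34 switched on is under 0.7 times the count with it off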); settings: A549 miR-34 inducible, Hoechst nuclei count, 48 h
# [3] = MELAS cybrid and Rieske KO viability enhancers – cell-based, MELAS cybrids, Rieske KO mouse fibroblasts, CellTiter-Glo, primary screen (AID 1508586;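 active means mean z-score across replicates of 1.96 or higher in either the MELAS or the Rieske mutant cell line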;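 further: z relative to plate mean and SD of compound and empty wells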); settings: low glucose
# [4] = at 1.25 µM, OCI-C5x cells, with rucaparib 10 µM, 100% = cells with rucaparib alone
# [5] = at 1.25 µM, OCI-C5x cells, without rucaparib
# [6] = at 1.25 µM, OCI-P5x cells, with rucaparib 20 µM, 100% = cells with rucaparib alone
# [7] = at 1.25 µM, OCI-P5x cells, without rucaparib
# [8] = at 5 µM, OCI-C5x cells, with rucaparib 10 µM, 100% = cells with rucaparib alone
# [9] = at 5 µM, OCI-C5x cells, without rucaparib
# [10] = at 5 µM, OCI-P5x cells, with rucaparib 20 µM, 100% = cells with rucaparib alone
# [11] = at 5 µM, OCI-P5x cells, without rucaparib
# [12] = stronger effect = lower value, cell number ratio, induced over uninduced
# [13] = measured here: relative caspase fold change +Dox/-Dox
# [14] = measured here: total cells with miR-34 induction, stronger effect = lower value
# [15] = measured here: total cells without miR-34 induction
# [16] = MELAS cybrid survival, CellTiter-Glo 48 h, stronger effect = higher value
# [17] = Rieske KO mouse fibroblast survival, CellTiter-Glo 72 h
# [18] = at 0.000305 µM, OCI-C5x cells, with rucaparib 10 µM, 100% = cells with rucaparib alone
# [19] = at 0.000305 µM, OCI-C5x cells, without rucaparib
# [20] = at 0.000305 µM, OCI-P5x cells, with rucaparib 20 µM, 100% = cells with rucaparib alone
# [21] = at 0.000305 µM, OCI-P5x cells, without rucaparib
# [22] = at 0.00122 µM, OCI-C5x cells, with rucaparib 10 µM, 100% = cells with rucaparib alone
# [23] = at 0.00122 µM, OCI-C5x cells, without rucaparib
# [24] = at 0.00122 µM, OCI-P5x cells, with rucaparib 20 µM, 100% = cells with rucaparib alone
# [25] = at 0.00122 µM, OCI-P5x cells, without rucaparib
# [26] = at 0.00488 µM, OCI-C5x cells, with rucaparib 10 µM, 100% = cells with rucaparib alone
# [27] = at 0.00488 µM, OCI-C5x cells, without rucaparib
# [28] = at 0.00488 µM, OCI-P5x cells, with rucaparib 20 µM, 100% = cells with rucaparib alone
# [29] = at 0.00488 µM, OCI-P5x cells, without rucaparib
# [30] = at 0.0195 µM, OCI-C5x cells, with rucaparib 10 µM, 100% = cells with rucaparib alone
# [31] = at 0.0195 µM, OCI-C5x cells, without rucaparib
# [32] = at 0.0195 µM, OCI-P5x cells, with rucaparib 20 µM, 100% = cells with rucaparib alone
# [33] = at 0.0195 µM, OCI-P5x cells, without rucaparib
# [34] = at 0.0781 µM, OCI-C5x cells, with rucaparib 10 µM, 100% = cells with rucaparib alone
# [35] = at 0.0781 µM, OCI-C5x cells, without rucaparib
# [36] = at 0.0781 µM, OCI-P5x cells, with rucaparib 20 µM, 100% = cells with rucaparib alone
# [37] = at 0.0781 µM, OCI-P5x cells, without rucaparib
# [38] = at 0.313 µM, OCI-C5x cells, with rucaparib 10 µM, 100% = cells with rucaparib alone
# [39] = at 0.313 µM, OCI-C5x cells, without rucaparib
# [40] = at 0.313 µM, OCI-P5x cells, with rucaparib 20 µM, 100% = cells with rucaparib alone
# [41] = at 0.313 µM, OCI-P5x cells, without rucaparib
smiles,measurement,setting,value
CCOC(=O)c1[nH]c2cc(Cl)ccc2c1C(C(=O)NC(C)(C)C)N(C=O)Cc1ccc(Cl)cc1 (centres undefined),viability,[1]; [4],111% (inactive)
same,viability,[1]; [5],105% (inactive)
same,viability,[1]; [6],103% (inactive)
same,viability,[1]; [7],102% (inactive)
same,viability,[1]; [8],116% (inactive)
same,viability,[1]; [9],120% (inactive)
same,viability,[1]; [10],62% (active)
same,viability,[1]; [11],101% (inactive)
Cc1cc([N+](=O)[O-])ccc1NS(=O)(=O)c1cc(Cl)ccc1Cl,fold change,[2]; [12],0.984 (inactive)
same,fold change,[2]; [13],0.518
same,cell count,[2]; [14],3670
same,cell count,[2]; [15],3730
same,z-score,[3]; [16],-0.622 (inactive)
same,z-score,[3]; [17],-3.52
same,viability,[1]; [18],116% (inactive)
same,viability,[1]; [19],110% (inactive)
same,viability,[1]; [20],74.5% (active)
same,viability,[1]; [21],83.8% (active)
same,viability,[1]; [22],122% (inactive)
same,viability,[1]; [23],118% (inactive)
same,viability,[1]; [24],65.9% (active)
same,viability,[1]; [25],73.5% (active)
same,viability,[1]; [26],120% (inactive)
same,viability,[1]; [27],111% (inactive)
same,viability,[1]; [28],62.7% (active)
same,viability,[1]; [29],74.6% (active)
same,viability,[1]; [30],118% (inactive)
same,viability,[1]; [31],110% (inactive)
same,viability,[1]; [32],65.1% (active)
same,viability,[1]; [33],76.4% (active)
same,viability,[1]; [34],122% (inactive)
same,viability,[1]; [35],121% (inactive)
same,viability,[1]; [36],99.2% (active)
same,viability,[1]; [37],101% (inactive)
same,viability,[1]; [38],109% (inactive)
same,viability,[1]; [39],115% (inactive)
same,viability,[1]; [40],101% (inactive)
same,viability,[1]; [41],99.3% (active)
same,viability,[1]; [4],102% (inactive)
same,viability,[1]; [5],123% (inactive)
same,viability,[1]; [6],96.3% (active)
same,viability,[1]; [7],89.4% (active)
same,viability,[1]; [8],99.8% (active)
same,viability,[1]; [9],87% (active)
same,viability,[1]; [10],91.1% (active)
same,viability,[1]; [11],70.2% (active)
CN(C)C(=O)c1ccc(S(=O)(=O)c2ccc(NC(=O)C(C)(O)C(F)(F)F)c(Cl)c2)cc1 (centres undefined),fold change,[2]; [12],0.887 (inactive)
same,fold change,[2]; [13],0.601
same,cell count,[2]; [14],6480
same,cell count,[2]; [15],7310
same,z-score,[3]; [16],-0.391 (inactive)
same,z-score,[3]; [17],-0.0234
COc1cc(C(=O)NC2CCN(C)CC2)ccc1Nc1ncc2c(n1)N(C1CCCC1)CC(F)(F)C(=O)N2C,fold change,[2]; [12],1.05 (inactive)
same,fold change,[2]; [13],0.442
same,cell count,[2]; [14],1340
same,cell count,[2]; [15],1280
same,z-score,[3]; [16],-0.321 (inactive)
same,z-score,[3]; [17],-2.73
same,viability,[1]; [18],103% (inactive)
same,viability,[1]; [19],98.4% (active)
same,viability,[1]; [20],95.2% (active)
same,viability,[1]; [21],86.9% (active)
same,viability,[1]; [22],97.8% (active)
same,viability,[1]; [23],102% (inactive)
same,viability,[1]; [24],99.5% (active)
same,viability,[1]; [25],93.6% (active)
same,viability,[1]; [26],111% (inactive)
same,viability,[1]; [27],105% (inactive)
same,viability,[1]; [28],89.4% (active)
same,viability,[1]; [29],69.2% (active)
same,viability,[1]; [30],73.1% (active)
same,viability,[1]; [31],61.3% (active)
same,viability,[1]; [32],68.6% (active)
same,viability,[1]; [33],21.8% (active)
same,viability,[1]; [34],64% (active)
same,viability,[1]; [35],42.6% (active)
same,viability,[1]; [36],63% (active)
same,viability,[1]; [37],15.8% (active)
same,viability,[1]; [38],39.9% (active)
same,viability,[1]; [39],27.3% (active)
same,viability,[1]; [40],70.3% (active)
same,viability,[1]; [41],15.5% (active)
same,viability,[1]; [4],31% (active)
same,viability,[1]; [5],19.6% (active)
same,viability,[1]; [6],66.4% (active)
same,viability,[1]; [7],17.5% (active)
same,viability,[1]; [8],25.7% (active)
same,viability,[1]; [9],19.7% (active)
same,viability,[1]; [10],53.1% (active)
same,viability,[1]; [11],17.9% (active)
CNc1nc(Nc2cn(C(C)(C)C#N)nc2C)ncc1C(F)(F)F,fold change,[2]; [12],0.858 (inactive)
same,fold change,[2]; [13],0.457
same,cell count,[2]; [14],7920
same,cell count,[2]; [15],9230
same,z-score,[3]; [16],-0.302 (inactive)
same,z-score,[3]; [17],0.79
Nc1nonc1C(=Nc1ccc(F)c(Cl)c1)NO,fold change,[2]; [12],0.862 (inactive)
same,fold change,[2]; [13],0.685
same,cell count,[2]; [14],8500
same,cell count,[2]; [15],9860
same,z-score,[3]; [16],-0.315 (inactive)
same,z-score,[3]; [17],1.22
same,viability,[1]; [18],127% (inactive)
same,viability,[1]; [19],108% (inactive)
same,viability,[1]; [20],87% (active)
same,viability,[1]; [21],92.2% (active)
same,viability,[1]; [22],121% (inactive)
same,viability,[1]; [23],110% (inactive)
same,viability,[1]; [24],90.4% (active)
same,viability,[1]; [25],100% (active)
same,viability,[1]; [26],122% (inactive)
same,viability,[1]; [27],114% (inactive)
same,viability,[1]; [28],94% (active)
same,viability,[1]; [29],98% (active)
same,viability,[1]; [30],124% (inactive)
same,viability,[1]; [31],101% (inactive)
same,viability,[1]; [32],99.2% (active)
same,viability,[1]; [33],95.7% (active)
same,viability,[1]; [34],116% (inactive)
same,viability,[1]; [35],107% (inactive)
same,viability,[1]; [36],105% (inactive)
same,viability,[1]; [37],100% (active)
same,viability,[1]; [38],116% (inactive)
same,viability,[1]; [39],107% (inactive)
same,viability,[1]; [40],99.5% (active)
same,viability,[1]; [41],102% (inactive)
same,viability,[1]; [4],127% (inactive)
same,viability,[1]; [5],115% (inactive)
same,viability,[1]; [6],91.9% (active)
same,viability,[1]; [7],99.5% (active)
same,viability,[1]; [8],114% (inactive)
same,viability,[1]; [9],120% (inactive)
same,viability,[1]; [10],79% (active)
same,viability,[1]; [11],90.1% (active)
